Experimental data published in PubChem BioAssay AID1159580 (chemical genetic matrix, 2015).
“And” between values parts separate entries of the source, which are not always exact repeats. Equal entries are not always repeated. Out of some 5,500 compounds screened, about 2,000 (36%) were called active. About 18% were inconclusive and are not listed. Cut-off read from the data, not from the text of the source: active = normalized growth mostly below about 0.91 (no sharp cut-off); inconclusive = no clear call, values can overlap the other calls; inactive = mostly above about 0.92. The list shows a part of the results.

Experiment: chemical genetic growth profiling, strain panel (AID 1159580);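 note: tested at 20 µM; growth read once vehicle control cultures reached saturation at 30 °C; 1 = growth at the plate median or of vehicle wells; lower values mean less growth of the strain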
Settings: growth OD

Measured: normalized growth

O=c1c(O)c(-c2ccc(O)c(O)c2)oc2cc(O)cc(O)c12
inactive: S. cerevisiae deletion strains, locus YKL009W, strain mrt4, hits give low values 1.01 | S. cerevisiae deletion strains, locus YKL068W, hits give low values 1.03 | S. cerevisiae deletion strains, locus YKL085W, strain MDH1 (second series), hits give low values 1.06 | S. cerevisiae deletion strains, locus YKL085W, strain MDH1, hits give low values 1.06 | S. cerevisiae deletion strains, locus YKL190W, strain CNB1, hits give low values 0.97 | S. cerevisiae deletion strains, locus YKR001C, strain vps1, hits give low values 0.94 | S. cerevisiae deletion strains, locus YKR026C, strain gcn3, hits give low values 1 | S. cerevisiae deletion strains, locus YKR091W, strain srl3, hits give low values 0.979 | S. cerevisiae deletion strains, locus YLL001W, strain dnm1, hits give low values 0.941 | S. cerevisiae deletion strains, locus YLL026W, hits give low values 0.982 | S. cerevisiae deletion strains, locus YLL041C, strain sdh2, hits give low values 0.979 | S. cerevisiae deletion strains, locus YLR039C, strain RIC1, hits give low values 0.872 | S. cerevisiae deletion strains, locus YLR058C, strain SHM2, hits give low values 0.937 | S. cerevisiae deletion strains, locus YLR102C, strain apc9, hits give low values 1.04 | S. cerevisiae deletion strains, locus YLR113W, strain HOG1, hits give low values 0.98 | S. cerevisiae deletion strains, locus YLR262C, strain YPT6, hits give low values 0.982 | S. cerevisiae deletion strains, locus YLR268W, strain sec22, hits give low values 0.924 | S. cerevisiae deletion strains, locus YLR330W, strain CHS5, hits give low values 0.991 | S. cerevisiae deletion strains, locus YLR371W, strain rom2, hits give low values 0.969 | S. cerevisiae deletion strains, locus YLR384C, strain iki3, hits give low values 0.951 | S. cerevisiae deletion strains, locus YML016C, strain PPZ1, hits give low values 0.961 | S. cerevisiae deletion strains, locus YML032C, strain rad52, hits give low values 1.04 | S. cerevisiae deletion strains, locus YML120C, strain ndi1, hits give low values 0.98 | S. cerevisiae deletion strains, locus YML124C, strain tub3, hits give low values 1.03 | S. cerevisiae deletion strains, locus YMR078C, strain ctf18, hits give low values 1.03 | S. cerevisiae deletion strains, locus YMR125W, strain sto1, hits give low values 1.02 | S. cerevisiae deletion strains, locus YMR129W, hits give low values 0.955 | S. cerevisiae deletion strains, locus YMR205C, strain PFK2, hits give low values 0.929 | S. cerevisiae deletion strains, locus YMR223W, strain ubp8, hits give low values 0.928 | S. cerevisiae deletion strains, locus YMR231W, strain pep5, hits give low values 0.953 | S. cerevisiae deletion strains, locus YMR263W, strain SAP30, hits give low values 0.906 | S. cerevisiae deletion strains, locus YMR307W, strain GAS1, hits give low values 0.683 and 1 | S. cerevisiae deletion strains, locus YNL067W, strain RPL9B, hits give low values 0.913 | S. cerevisiae deletion strains, locus YNL128W, strain TEP1, hits give low values 0.964 and 0.995 | S. cerevisiae deletion strains, locus YNL153C, strain GIM3, hits give low values 0.875 and 0.922 | S. cerevisiae deletion strains, locus YNL175C, strain NOP13, hits give low values 1.01 | S. cerevisiae deletion strains, locus YNL183C, strain NPR1, hits give low values 0.928 | S. cerevisiae deletion strains, locus YNL197C, strain WHI3, hits give low values 1.01 | S. cerevisiae deletion strains, locus YNL224C, strain SQS1, hits give low values 1.02 | S. cerevisiae deletion strains, locus YNL248C, strain rpa49, hits give low values 0.948 | S. cerevisiae deletion strains, locus YNL250W, strain rad50, hits give low values 1.02 | S. cerevisiae deletion strains, locus YNL271C, strain bni1, hits give low values 1.02 | S. cerevisiae deletion strains, locus YNL298W, strain CLA4, hits give low values 1.01 | S. cerevisiae deletion strains, locus YNL307C, strain MCK1, hits give low values 0.948 | S. cerevisiae deletion strains, locus YNL322C, strain KRE1 (second series), hits give low values 0.941 | S. cerevisiae deletion strains, locus YNL322C, strain KRE1, hits give low values 0.929 | S. cerevisiae deletion strains, locus YNR049C, strain mso1, hits give low values 0.967 | S. cerevisiae deletion strains, locus YNR052C, strain pop2, hits give low values 1 | S. cerevisiae deletion strains, locus YOL006C, strain TOP1, hits give low values 0.616 | S. cerevisiae deletion strains, locus YOL012C, strain htz1 0.39 | S. cerevisiae deletion strains, locus YOL147C, strain pex11, hits give low values 1.03 | S. cerevisiae deletion strains, locus YOR001W, strain rrp6, hits give low values 0.925 | S. cerevisiae deletion strains, locus YOR061W, strain CKA2, hits give low values 0.939 | S. cerevisiae deletion strains, locus YOR069W, strain VPS5, hits give low values 0.974 | S. cerevisiae deletion strains, locus YOR080W, strain dia2, hits give low values 0.925 | S. cerevisiae deletion strains, locus YOR083W, strain WHI5 (second series), hits give low values 0.994 | S. cerevisiae deletion strains, locus YOR136W, strain idh2, hits give low values 1.01 | S. cerevisiae deletion strains, locus YOR144C, strain elg1, hits give low values 1.03 | S. cerevisiae deletion strains, locus YOR184W, strain ser1, hits give low values 0.92 | S. cerevisiae deletion strains, locus YOR231W, strain MKK1, hits give low values 0.991 | S. cerevisiae deletion strains, locus YOR265W, strain rbl2, hits give low values 0.963 | S. cerevisiae deletion strains, locus YOR290C, strain snf2, hits give low values 0.888 | S. cerevisiae deletion strains, locus YOR316C, strain cot1, hits give low values 1.04 | S. cerevisiae deletion strains, locus YPL055C, strain LGE1, hits give low values 0.86 and 1 | S. cerevisiae deletion strains, locus YPL078C, strain atp4, hits give low values 0.927 | S. cerevisiae deletion strains, locus YPL240C, strain hsp82, hits give low values 0.936 | S. cerevisiae deletion strains, locus YPL241C, strain CIN2, hits give low values 0.987 | S. cerevisiae deletion strains, locus YPL256C, strain CLN2, hits give low values 0.982 | S. cerevisiae deletion strains, locus YPR119W, strain clb2, hits give low values 1.05 | S. cerevisiae deletion strains, locus YPR141C, strain kar3, hits give low values 1.01 | S. cerevisiae deletion strains, locus YPR163C, strain tif3, hits give low values 1.03 | S. cerevisiae deletion strains, locus YPR167C, strain met16, hits give low values 1.02 | S. cerevisiae deletion strains, strain wtn01, hits give low values 0.931 | S. cerevisiae strains, strain wild type, hits give low values 0.912
active: S. cerevisiae deletion strains, locus YKL160W, strain elf1, hits give low values 0.87 | S. cerevisiae deletion strains, locus YLR027C, strain aat2, hits give low values 0.893 | S. cerevisiae deletion strains, locus YLR221C, strain rsa3, hits give low values 0.906 | S. cerevisiae deletion strains, locus YLR258W, strain gsy2, hits give low values 0.878 | S. cerevisiae deletion strains, locus YLR262C, strain YPT6 (second series), hits give low values 0.779 | S. cerevisiae deletion strains, locus YLR320W, strain mms22, hits give low values 0.869 | S. cerevisiae deletion strains, locus YLR342W, strain FKS1 (second series), hits give low values 0.719 | S. cerevisiae deletion strains, locus YLR342W, strain FKS1, hits give low values 0.8 | S. cerevisiae deletion strains, locus YLR357W, strain rsc2, hits give low values 0.713 | S. cerevisiae deletion strains, locus YLR370C, strain arc18, hits give low values 0.859 | S. cerevisiae deletion strains, locus YLR418C, strain cdc73, hits give low values 0.775 | S. cerevisiae deletion strains, locus YMR058W, strain fet3, hits give low values 0.882 | S. cerevisiae deletion strains, locus YNL071W, strain lat1, hits give low values 0.848 | S. cerevisiae deletion strains, locus YNL209W, strain ssb2, hits give low values 0.636 | S. cerevisiae deletion strains, locus YNL233W, strain BNI4, hits give low values 0.859 | S. cerevisiae deletion strains, locus YOR070C, strain gyp1, hits give low values 0.885 | S. cerevisiae deletion strains, locus YOR083W, strain WHI5, hits give low values 0.808 | S. cerevisiae deletion strains, locus YOR106W, strain vam3, hits give low values 0.653 | S. cerevisiae deletion strains, locus YOR270C, strain vph1, hits give low values 0.749 | S. cerevisiae deletion strains, locus YPL051W, strain arl3, hits give low values 0.814 | S. cerevisiae deletion strains, locus YPL106C, strain sse1, hits give low values 0.783
